Assay outcomes deposited in PubChem BioAssay by several laboratories.
H9c2 TAG inh = inhibitors of triacylglycerol accumulation, primary screen, cell-based, uHTS, fluorescence, H9c2. H9c2 cells, Nile Red lipid (TAG) fluorescence; cells loaded with 200 µM oleic acid. inhibition, % at 12.5 µM. hit rate 0.66% among 230,000;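 active = pattern-corrected inhibition of lipid staining of at least 50% with the nuclear-stain viability signal not falling by more than 50%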
Jurkat NFkB inh = inhibitors of induced NF-kB luciferase reporter, primary screen, TCR NF-kB activation inhibitor project, cell-based, luminescence, uHTS; Jurkat, PMA/ionomycin-induced NF-kB luciferase reporter; inhibition, % at 4 µM; hit rate 0.53% among 330,000; AID 435003, 2010; in the data active = inhibition above about 50%
Gli-Sufu antag = Gli-Sufu pathway antagonists, primary screen, luciferase luminescence, Sufu-KO-LIGHT cells, uHTS; Sufu-KO-LIGHT fibroblasts, Gli luciferase reporter luminescence; inhibition, % at 5 µM; AID 588413, 2011; hit rate 0.74% among 340,000;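 active = inhibition above about 55%, limit read from the data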
697 NFkB inh = inhibitors of PMA/ionomycin-induced NF-kB reporter, 697 cells, primary screen, B-cell NF-kB inhibitor project, cell-based, luminescence, uHTS; 697 B-cell NF-kB luciferase reporter, 16 h; inhibition, % at 4 µM; hit rate 0.33% among 330,000; in the data active = inhibition above about 35%
NR2F2 inh = NR2F2 transcriptional activity inhibitors, primary screen, cell-based, luciferase reporter, HEK293T, luminescence; inhibition, % at 8.6 µM; HEK293T NGFI-A luciferase reporter; AID 686940, 2013; COUP transcription factor 2 (Homo sapiens), P24468; hit rate 0.7% among 370,000;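 active = inhibition above a per-plate cutoff, mean inhibition of test wells between control levels plus 3 SD, cut at about 38% in these data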;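 note: cells cotransfected with COUP-TFII expression vector driving the NGFI-A reporter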
Target sequence (P24468 whole entry, looked up): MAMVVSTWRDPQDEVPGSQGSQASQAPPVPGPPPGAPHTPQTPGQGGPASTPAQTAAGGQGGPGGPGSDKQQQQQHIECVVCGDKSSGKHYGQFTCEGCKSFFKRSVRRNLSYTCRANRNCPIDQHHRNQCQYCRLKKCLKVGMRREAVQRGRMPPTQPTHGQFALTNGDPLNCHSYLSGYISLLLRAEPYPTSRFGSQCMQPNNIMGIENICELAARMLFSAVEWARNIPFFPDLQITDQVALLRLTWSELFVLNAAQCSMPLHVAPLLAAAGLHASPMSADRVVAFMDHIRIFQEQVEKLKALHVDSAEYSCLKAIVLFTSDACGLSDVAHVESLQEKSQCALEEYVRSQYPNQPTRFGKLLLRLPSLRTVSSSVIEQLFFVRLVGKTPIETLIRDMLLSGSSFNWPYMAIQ
Cardio protect = cardioprotection against H2O2-induced cell death, primary screen, uHTS, H9c2 cells, ATPLite luminescence; H9c2 cardiomyocytes, H2O2 injury protection, 2 h; protection from H2O2 cell death, % at 20 µM; hit rate 0.63% among 360,000;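 active = compounds giving at least 50% protection of heart cells from peroxide-induced death in the single-dose screen, raw or plate-pattern-corrected value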
Jurkat NFkB conf = PMA/ionomycin-induced NF-kB reporter inhibitors, Jurkat retest, confirmation, T-cell NF-kB inhibitor project, cell-based, luminescence, single concentration. shares compounds with Jurkat NFkB inh. Jurkat NF-kB luciferase, 16 h. inhibition, % at 4 µM. hit rate 27% among 2,700;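 active = inhibition reaching about 45% at 4 µM in either replicate, limit read from the data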
Each line names hits and unclear results; the compound was inactive in the other large screens (follow-up assays come after a bar, where shown); ! = repeats disagree. A selection: hits, their analogues and other compounds. The true share with any hit is near 2.6%.

CCN(CC)c1ccc(N=Nc2nn(C)c(C)c2[N+](=O)[O-])cc1	none | Jurkat NFkB conf inactive
O=C1c2cccc3cc([N+](=O)[O-])cc(c23)C(=O)N1CCN1CCCC1	Jurkat NFkB inh 86.5, Gli-Sufu antag 74.8 (no result: H9c2 TAG inh) | Jurkat NFkB conf 57.1
C[C@@H]1CN(S(=O)(=O)C(C)(C)C)[C@H](CCO)/C1=C\CCO	none (no result: H9c2 TAG inh, Jurkat NFkB inh, Gli-Sufu antag, 697 NFkB inh, Cardio protect)
COc1ccc(C(C(=O)NCc2ccccc2)N(Cc2ccco2)C(=O)c2snc(C(N)=O)c2N)cc1OC (stereo not drawn)	none (no result: H9c2 TAG inh)
CC1CCN(C(=O)c2cc3c(ccc4ccccc43)o2)CC1	none (no result: H9c2 TAG inh) | Jurkat NFkB conf inactive
O=C(NCCN1CCC(Cc2ccccc2)CC1)C1CCCN(S(=O)(=O)c2ccc([N+](=O)[O-])cc2)C1 (stereo not drawn)	none (no result: H9c2 TAG inh, Jurkat NFkB inh, Gli-Sufu antag, 697 NFkB inh, Cardio protect)
O=C(C(=O)N1CCN(S(=O)(=O)c2ccc(Cl)cc2)CC1)c1cccc(C(F)(F)F)c1	none (no result: H9c2 TAG inh, Jurkat NFkB inh, Gli-Sufu antag, 697 NFkB inh, Cardio protect)
Cc1ccc(NC(=O)c2noc3c2CCCCC3)cc1	none (no result: H9c2 TAG inh) | Jurkat NFkB conf inactive
CN(C)S(=O)(=O)c1ccc2nc(NC(=O)c3cccnc3)sc2c1	none
COC(=O)[C@]12C[C@H](CC(=O)N3CCCC3)C(=O)N(Cc3cccc4ccccc34)C1=C[C@H](C(C)(C)C)O[C@@H]2C	none (no result: H9c2 TAG inh, Jurkat NFkB inh, Gli-Sufu antag, 697 NFkB inh, Cardio protect)
CCc1ccc(NC(=O)c2noc3c2CCC3)cc1	none
O=C(NCc1ccco1)C1CC(c2ccc(Cl)c(Cl)c2)=NO1 (stereo not drawn)	Jurkat NFkB inh 51.9 | Jurkat NFkB conf inactive
COc1ccc(NC(=O)COC(=O)c2ccc(-n3cnnn3)cc2)cc1Cl	none
Cc1nc(SCC(=O)Nc2nccs2)c(C#N)c(C)c1C	none
Cc1nc2c(sc3nc4c(cc32)COC(C)(C)C4)c(=O)n1CC(=O)NCc1ccco1	none (no result: H9c2 TAG inh, Jurkat NFkB inh, 697 NFkB inh, NR2F2 inh)
Fc1cccc(Cn2ccc3ccc(-c4ccc5ccn(Cc6cccc(F)c6)c5c4)cc32)c1	none (no result: H9c2 TAG inh, Jurkat NFkB inh, Gli-Sufu antag, 697 NFkB inh, Cardio protect)
COc1ccc(-c2c(C)nc3c(-c4ccc(F)cc4)cnn3c2N)cc1	none (no result: H9c2 TAG inh) | Jurkat NFkB conf inactive
O=C(NCc1ccco1)C1CC(c2ccc(C(F)(F)F)cc2)=NO1 (stereo not drawn)	Jurkat NFkB inh 50.2 | Jurkat NFkB conf inactive
Cc1cc(C)cc(-c2c(C(=O)c3ccc(Br)cc3)[nH]c(N)c2C(=O)NCc2ccc(Cl)cc2)c1	none (no result: H9c2 TAG inh, Jurkat NFkB inh, Gli-Sufu antag, 697 NFkB inh, Cardio protect)
CCCCCCCCN1C(=O)N(Cc2ccc(OC)cc2)S(=O)(=O)c2ccc(F)cc21	none (no result: H9c2 TAG inh, Jurkat NFkB inh, Gli-Sufu antag, 697 NFkB inh, Cardio protect)
CCC(C)N(C(=O)CNc1nnnn1-c1ccccc1)C(C)CC (stereo not drawn)	none (no result: H9c2 TAG inh, Jurkat NFkB inh, Gli-Sufu antag, 697 NFkB inh, Cardio protect)
O=C(Nc1ccc(NC(=O)c2cccs2)cc1)c1cccs1	none (no result: H9c2 TAG inh)
N#Cc1ccc(Cn2ccc3ccc(-c4ccc5ccn(C(=O)c6ccccc6)c5c4)cc32)cc1	none (no result: H9c2 TAG inh, Jurkat NFkB inh, Gli-Sufu antag, 697 NFkB inh, Cardio protect)
CN(C)CCNC(=O)c1cc2c(s1)-c1ccc(Cl)cc1SC2	Jurkat NFkB inh 62.5 (no result: H9c2 TAG inh) | Jurkat NFkB conf inactive
CC1=C(/C=C/C(C)=C/C=C/C(C)=C/C(=O)Nc2ccc(O)cc2)C(C)(C)CCC1	Jurkat NFkB inh 63.0, Gli-Sufu antag 69.9! | Jurkat NFkB conf inactive
C=CCC[C@@H](Cc1ccc(F)cc1)C(=O)OC[C@H](C)NC(=O)[C@@H](CC=C)CC(=O)N[C@@H](CO)Cc1ccccc1	none
COc1ccc(Nc2nc(-c3sc(C)nc3C)cs2)cc1	Jurkat NFkB inh 50.9 (no result: H9c2 TAG inh) | Jurkat NFkB conf inactive
Oc1ccccc1-c1cc(-c2cccc(F)c2)n[nH]1	none (no result: H9c2 TAG inh) | Jurkat NFkB conf inactive
COc1cc(C2=NOC(C(=O)NCc3ccco3)C2)cc(OC)c1OC (stereo not drawn)	Jurkat NFkB inh 65.5 (no result: H9c2 TAG inh) | Jurkat NFkB conf inactive
O=C(CSCc1ccc(Cl)cc1)N/N=C/c1c(Cl)cccc1Cl	none (no result: H9c2 TAG inh, Jurkat NFkB inh, 697 NFkB inh)
CCC[C@H]1[C@@H](NC(=O)C2CCOC2)CC[C@@]23CCCN2C(=O)CCC[C@@H]13 (stereo partly drawn)	none (no result: H9c2 TAG inh, Jurkat NFkB inh, Gli-Sufu antag, 697 NFkB inh, Cardio protect)
CC(C)C[C@@H](CCCc1ccccc1)CCC(=O)N(c1ccccc1)c1ccccc1	none (no result: H9c2 TAG inh, Jurkat NFkB inh, Gli-Sufu antag, 697 NFkB inh, Cardio protect)
CCN(CC)c1ccc(/C=N/n2nnnc2N)c(O)c1	none (no result: H9c2 TAG inh)
CC1CCN(CCC(=O)NN)CC1	none
Nc1ccc(Nc2nc(-c3cc4ccccc4oc3=O)cs2)cc1	none
